# Compound activity: PubChem BioAssay, several laboratories
# phage Ecoli inh – E. coli growth loss with phage present | growth absorbance | inhibition, % at 11.9 µM | 360,000 tested, 0.26% active | AID 651602; in the data active = inhibition above about 11%
# Tat export inh – blocks Tat-dependent protein export in E. coli | E. coli MC4100 TorA-mCherry Tat export, fluorescence | inhibition, % at 10 µM | 340,000 tested, 0.036% active;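 active = mean replicate inhibition at least 50% and at least half of replicates individually reaching 50%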;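 note: exported cargo escapes ClpAP degradation while cytoplasmic cargo is degraded and loses fluorescence; 0% = median of neutral control wells and 100% = median of NaSCN control wells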
# E coli growth-1 – counter-screen for AddAB inhibitors: E. coli growth inhibition; 330,000 tested, 0.27% active; inhibition, % at 11.9 µM; E. coli V3065 growth, OD600 absorbance, 18 h;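 active = inhibition above the campaign's mean inhibition across all tested compounds plus 3 SD, cut at about 9.9% in these data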;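 note: uninfected addAB+ strain grown without phage in ampicillin broth; 0% = DMSO wells and 100% = ciprofloxacin 0.95 µg/ml wells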
# E coli growth-2 – E. coli growth inhibition | Escherichia coli growth, OD600, 23 h; hits give low values | OD600 absorbance (no concentration beside the values) | 330,000 tested, 0.21% active | AID 1053175;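 active = OD600 absorbance below the run mean of sample wells minus 3.6 SD, in any replicate, cut at about 0.56 in these data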
# AddAB inh – less growth of phage-infected E. coli with AddAB; E. coli expressing H. pylori AddAB, absorbance growth; 330,000 tested, 0.29% active; AID 435030; inhibition, % at 11.9 µM; in the data active = inhibition above about 12%;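 note: 0% = vehicle wells of infected cells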
# RecBCD conf – confirmation: growth loss of phage-infected RecBCD+ E. coli (RecBCD inhibitor screen); inhibition, % at 11.9 µM; AID 651982; E. coli V66 + T4 2- phage, growth OD; shares compounds with phage Ecoli inh; 890 tested, 45% active;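 active = mean inhibition over triplicates exceeding the hit threshold derived in the original primary screen, cut at about 11% in these data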
# Ecoli viability – counter-screen for RecBCD inhibitors: inhibitors of bacterial viability; E. coli viability, absorbance (OD) growth; 890 tested, 29% active; inhibition, % at 11.9 µM; shares compounds with phage Ecoli inh; in the data active = inhibition above about 20%;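 note: E. coli strain V66 grown with compound alone and no phage infection; 0% = bacteria with DMSO vehicle only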
# AddAB counter – growth loss of phage-infected AddAB E. coli, RecBCD counter-screen. shares compounds with phage Ecoli inh. E. coli expressing H. pylori AddAB + T4 phage, OD growth; gene 2 mutant T4, recBCD-deleted host. inhibition, % at 11.9 µM. 890 tested, 45% active;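 active = mean inhibition above the solvent-only control wells' mean plus 3 SD, cut at about 22% in these data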;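 note: higher means less bacterial growth from phage killing when AddAB is blocked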
# * = called active by the depositor; . = not tested or not shown. Hits are enriched below; roughly 0.51% of the tested compounds scored in any of these assays.
SMILES,phage Ecoli inh,Tat export inh,E coli growth-1,E coli growth-2,AddAB inh,RecBCD conf,Ecoli viability,AddAB counter
COc1ccc(OCCCC(=O)ON=C(N)c2ccccc2C)cc1,2,-5,-1,0.7,-1,.,.,.
S=C(Nc1ccc(Br)cc1)NC1CCCCC1,12*,0,6,0.67,8,3,5,5
O=C(O)c1ccc(C=NN2CCN(C3c4ccccc4-c4ccccc43)CC2)cc1,.,.,.,0.71,.,.,.,.
O=C(NC(=S)NNC(=O)c1cnccn1)c1ccc(Cl)cc1,-1,-2,-2,0.55,-3,.,.,.
O=C(Nc1cc(Cl)ccc1O)c1snnc1-c1ccccc1,14*,13,9.8*,0.61,11,5,8,4
Cc1onc(-c2ccccc2)c1C(=O)NN=Cc1cc(Cl)cc(Cl)c1O,11*,.,.,.,.,-1,1,2
O=[N+]([O-])c1ccc(C=Nc2ccc(Cl)c([N+](=O)[O-])c2)s1,10,1,.,.,.,.,.,.
COc1ccc(-c2n[nH]c(=S)n2N=Cc2cccn2C)cc1,.,.,.,0.66,.,.,.,.
Fc1ccc(CNC(=S)Nc2ccc(Cl)cc2)cc1,12*,-2,8,0.63,8,5,7,7
C#CCOCCOCCOCCNc1nc(N2CCN(C(=O)C(Cc3cc4ccccc4[nH]3)n3cc(C(N)C(C)CC)nn3)CC2)nc(N2CCN(C(=O)C(C(C)CC)n3cc(C(N)CO)nn3)CC2)n1 (stereo not given),.,.,.,0.69,.,.,.,.
CCN(CCOC(=O)Nc1ccc(Cl)cc1)C(=O)Nc1ccc(Cl)cc1,11*,.,.,.,.,5,5,1
Cc1cc(=O)[nH]c(NN=Cc2ccc([N+](=O)[O-])cc2)n1,.,.,.,0.68,.,.,.,.
CC(=O)N1N=C(c2cccc(O)c2)CC1c1cccs1 (stereo not given),11*,2,.,0.66,.,-6,-7,-1
COc1ccc(C(=O)COc2ncnc3cc(Cl)ccc23)cc1,98*,10,2,0.7,1,-5,-5,0
Cc1[nH]nc(C(F)(F)F)c1N=NN1CCOCC1,100*,83*,.,.,.,99*,103*,100*
O=[N+]([O-])c1ccc(O)c(C2CCCCC2)c1,12*,-5,.,0.19*,.,7,12,17
CC(C)(C)Nc1nc(Cl)nc(Nc2ccccc2)n1,2,2,0,0.68,3,.,.,.
COC(=O)c1sc2ccccc2c1C(=O)OC,2,-8,.,0.67,.,.,.,.
CC(=O)c1cccc(NC(=O)CSc2ccc(-c3ccccn3)nn2)c1,11*,2,6,0.61,11,4,3,18
CN1CCN(C(=O)N(c2ccccc2)c2ccccc2)CC1,98*,7,0,0.7,1,-3,-2,-1
O=C(Nc1ncc([N+](=O)[O-])s1)C1CC(=O)N(c2ccc(F)cc2)C1 (stereo not given),1,-6,-3,0.56,4,.,.,.
Cc1ccccc1C(=O)NCC(C)NC(=O)c1ccccc1C (stereo not given),100*,-4,2,0.69,0,-3,-1,1
CCC1=C(OC(=O)N(CC)CC)N2C(=O)OC(=NCC(=O)OC)[C@]2(C)C2C1=CCC1C(=O)N(CC)C(=O)C12 (stereo not given in full),.,.,.,0.68,.,.,.,.
CCSc1nsc(NC(=O)Nc2ccccc2F)n1,6,-2,4,0.59,-2,.,.,.
CC(C)CC(CO)N1CCN(Cc2cccc(C#N)c2)CCC1=O (stereo not given),.,.,.,0.71,.,.,.,.
SMILES,phage Ecoli inh,Tat export inh,E coli growth-1,E coli growth-2,AddAB inh,RecBCD conf,Ecoli viability,AddAB counter
O=Nc1nc2ncccn2c1-c1ccccc1,15*,4,.,.,.,8,16,95*
Cc1cc(N/N=C/c2ccc(N(C)C)cc2)c2ccccc2n1,12*,-6,-2,.,5,-3,-4,4
Cc1[nH]n(-c2ccccc2)c(=O)c1C=Nc1ccc(S(=O)(=O)Nc2nccs2)cc1,15*,18,7,0.65,8,7,4,26*
COc1cccc(C(Nc2ccccc2)c2ccc3ccc(C)nc3c2O)c1 (stereo not given),12*,.,.,.,.,5,7,5
O=C(Nc1ccc(Cl)c(C(F)(F)F)c1)c1ccco1,2,6,-1,0.62,2,.,.,.
CCn1cc(C(=O)NN)c(=O)c2cc(F)c(N3CCOCC3)cc21,2,8,2,0.67,-2,.,.,.
COc1cccc(N=Nc2ccc(O)c3ncccc23)c1,13*,-14,7,.,8,5,7,11
C=CCc1cccc(/C=N/NC(=O)CNc2cccc3ccccc23)c1O,8,-6,6,.,12,.,.,.
O=Cc1cccnc1SCc1ccccc1,99*,-1,-1,0.7,1,-6,-6,0
CCC(=O)NC(c1ccc(OC)c(OC)c1)c1cc(Cl)c2cccnc2c1O (stereo not given),15*,-5,.,0.65,.,6,9,15
COc1ccc(S(=O)(=O)N2CCC(C(=O)NCCc3ccc(OC)c(OC)c3)CC2)cc1,1,.,.,.,.,.,.,.
CCCCn1nnnc1SCC(=O)c1cc(Cl)ccc1OC,0,10,-3,0.71,4,.,.,.
O=C(Nc1ccccc1-c1nnn(CC(=O)N2CCOCC2)n1)c1ccc(F)cc1,11*,-3,-1,0.67,2,-4,-5,0
COC(=O)[C@@]1(Cc2ccc(OC)cc2)C2c3cc(C(=O)N(C)C)n(Cc4c(CO)[nH]cc(C)c4=O)c3CC2CN1C(=O)c1ccccc1 (stereo not given in full),.,.,.,0.71,.,.,.,.
CC(=O)c1sc(NN=Cc2cccc([N+](=O)[O-])c2)nc1C,.,.,.,0.71,.,.,.,.
C#CCOCCOCCOCCNc1nc(N2CCN(C(=O)C(CCC(=O)O)n3cc(C(N)CO)nn3)CC2)nc(N2CCN(C(=O)C(C(C)CC)n3cc(C(N)Cc4ccc(O)cc4)nn3)CC2)n1 (stereo not given),.,.,.,0.69,.,.,.,.
CC(=O)N(C)Cc1ccc(C(=O)CCl)cc1,3,-4,0,0.65,-1,.,.,.
O=C(CSc1nnc(-c2ccccc2)n1Cc1ccccc1)NNC(=O)c1ccccc1O,12*,-5,9,0.57,12,4,4,4
CC(=O)SC1CC(=O)N(c2c(C)cccc2C)C1=O (stereo not given),12*,-4,-2,0.67,-1,-1,-1,2
CC(=CCCC(C)(O)C1CC[C@@]2(C)C3CC=C4C(CCC(OC5OC(CO)C(O)C(O)C5O)C4(C)C)[C@]3(C)C(=O)C[C@]12C)COC1OC(CO)C(O)C(O)C1O (stereo not given in full),.,.,.,0.68,.,.,.,.
Cc1ccc(CC(=O)Nc2ncc([N+](=O)[O-])s2)cc1,13*,-15,9,0.56,6,9,9,-2
O=C(COc1ccccc1)N/N=C/c1ccc([N+](=O)[O-])o1,12*,-1,9.8*,.,10,8,7,31*
CCOc1ccc(C=NNC(=O)c2ccc(Cn3cc([N+](=O)[O-])cn3)o2)cc1,.,.,.,0.69,.,.,.,.
CCCc1nc2c(=O)n(C)c(=O)nc-2n(C)n1,18*,-48,.,0.44*,.,16*,16,36*
